# HT1080 IDH1KD tx = qHTS for induction of synthetic lethality in tumor cells producing 2HG: qHTS for the HT-1080-IDH1KD cell line; hit rate 2% among 360,000; AID 686971, 2013; Potency, µM (titrated, usually from 46.1 µM), actives largely listed as cytotoxic; HT-1080 IDH1 knockdown viability, ATP luminescence, 48 h
#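 Knockdown cells (IDH1KD HT-1080) received compounds 2 h after plating at 750 cells/well and were kept 48 h at 37 °C in 5% FBS RPMI. A CellTiter-Glo luminescence read gave % activity for curve fitting.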
# KB-V1 cytotox = qHTS assay for MDR1-selective chemotherapeutics: Primary screen using the drug-selected MDR subline cells KB-V1 | KB-V1 MDR cells viability, CellTiter-Glo, 72 h | Potency, µM (series often up to 46.1 µM), actives largely listed as cytotoxic | hit rate 3.4% among 400,000; further: nearly all actives have a fitted effect of over 60% in size
#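 Cells of the MDR subline KB-V1 are plated, dosed with compound at multiple concentrations, and incubated 72 h at 37 degrees C; CellTiter-Glo is then added and luminescence read after 10 min.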
# KB-3-1 cytotox = qHTS assay for MDR1-selective chemotherapeutics: Primary screen using the parental adenocarcinoma cell KB-3-1 | Potency, µM (top dose mostly 46.1 µM), actives largely listed as cytotoxic | hit rate 1.4% among 400,000 | AID 1347075, 2019 | KB-3-1 viability, CellTiter-Glo ATP luminescence, 72 h; further: nearly all actives have a fitted effect of over 60% in size
#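 Cytotoxicity in the drug-sensitive parental line KB-3-1 was scored as loss of CellTiter-Glo luminescence following 72 h incubation with compound. Values come from curve fitting of normalized concentration-response data.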
# MCF10A rerep = A quantitative high throughput screen for small molecules that induce DNA re-replication in MCF 10a normal breast cells; hit rate 2.9% among 350,000; MCF 10A DNA re-replication, Hoechst nuclear intensity, 48 h; Potency, µM (top dose mostly 46.1 µM), usual class: activators; further: nearly all actives have a fitted effect of over 50% in size
# SW480 rereplic = A quantitative high throughput screen for small molecules that induce DNA re-replication in SW480 colon adenocarcinoma cells | Potency, µM (top dose mostly 46.1 µM), usual class: activators | SW480 DNA re-replication, Hoechst DNA content imaging, 48 h | hit rate 1.8% among 340,000; further: nearly all actives have a fitted effect of over 55% in size
#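 250 cells/well; 23 nL cpd via pin tool; 48 hr, 37 C, 5% CO2; Hoechst 40 min; imager read of total nuclear intensity, ex 405/em 500-530 nm.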
# HT1080-NT tox = qHTS for induction of synthetic lethality in tumor cells producing 2HG: qHTS for the HT-1080-NT fibrosarcoma cell line; HT-1080-NT fibrosarcoma viability, CellTiter-Glo ATP luminescence, 48 h; Potency, µM (highest dose often 46.1 µM), most hits filed as cytotoxic; hit rate 1.6% among 360,000; AID 686970, 2013;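 further: NT is the 2HG producing partner of a matched IDH1 knockdown line; nearly all actives have a fitted effect of over 55% in size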
#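 HT-1080-NT; 750 cells/well; 5% FBS RPMI; 48 h compound, 37 degrees C; CellTiter-Glo luminescence; curve fitting and curve-class assignment.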
# Hits are given with their value; - = inactive; ? = inconclusive; . = no result given; [ ] = another dose, or the depositor's remark. In the library only some 7.9% were active in any assay of this set; here they are far more common. The call rests on the fitted dose curve; in most records, active means well fitted curve in the direction sought with a large enough effect; inconclusive means small, poorly fitted or top-dose-only effect, or another doubt; inactive means no such curve, though single readings can be large; an effect the other way counts as inactive or inconclusive.
SMILES,HT1080 IDH1KD tx,KB-V1 cytotox,KB-3-1 cytotox,MCF10A rerep,SW480 rereplic,HT1080-NT tox
N#Cc1nnn2c1nc(N)c1c(F)cccc12,-,2.91µM,?,-,-,-
CN(C)c1cc(O)c(C(=S)Nc2ccccc2)c(N(C)C)c1,-,16µM,?,?,-,-
O=C(CN1CCN(S(=O)(=O)c2ccc3ccccc3c2)CC1)Nc1ccc2c(c1)CCC2,-,18.4µM,-,-,-,-
COCCCn1c(C(=O)N2CCOCC2)cc2c(=O)n3cccc(C)c3nc21,-,?,-,-,-,-
CCn1cc(C(=O)N2CCN(c3ccccc3F)CC2)c(=O)c2cc(S(=O)(=O)N(C)C)ccc21,.,-,-,.,.,.
COc1ccc(OC)c(/C=C/C(=O)N2C(=O)c3cccc(N)c3C2=O)c1,16µM,?,?,18µM,?,?
Cn1c(Cc2cccs2)nnc1SCc1nc2ccccc2[nH]1,-,-,-,-,-,-
COc1ccc(NS(=O)(=O)c2ccc(NC(C)=O)cc2)c(OC)c1,-,-,-,?,?,-
COc1ccc(S(=O)(=O)c2c(O)c3ccc(C(=O)NCc4ccc(F)cc4)cc3[nH]c2=O)cc1,.,-,-,.,.,.
Cc1[nH]n(-c2ccccc2)c(=O)c1/C=N/NC(=O)c1ccccc1F,?,-,?,?,2.31µM,?
CC1(C(=O)Nc2ccc3c(c2)OCO3)Cc2c(-c3cccc(C(N)=O)c3)ccnc2O1 (centres undefined),3.66µM,?,7.31µM,.,.,?
CC1=C(C(=O)Nc2cc(C(=O)N3CCN(c4ccc(Cl)cc4)CC3)ccc2C)SCCO1,-,?,-,.,.,-
Nc1nc(-c2ccc3c(c2)CCC(=O)N3)cs1,-,3.7µM,5.2µM,-,-,-
COc1ccc(CN(C)Cc2nc(Cc3cccc(F)c3)no2)c2cccnc12,-,1.84µM,?,?,-,-
COC(=O)[C@@]12C[C@@H](CC(=O)N3CCCC3)C(=O)N(Cc3ccc4c(c3)OCO4)C1=CCC(C)(C)C2,-,?,-,.,.,-
Cc1noc(/C=C/c2nn(C)cc2Cl)c1[N+](=O)[O-],?,?,?,21µM,?,-
CCSc1nnc([C@H](Cc2ccccc2)NC(=O)OC(C)(C)C)o1,-,16µM,-,-,-,-
O=C(CCCOc1ccc(Cl)cc1Cl)Nc1cccnc1,-,18.4µM,-,-,-,-
COc1cc(F)c(S(=O)(=O)Nc2c(C)n(C)n(-c3ccccc3)c2=O)cc1OC,.,-,-,.,.,.
COc1cc2c(O)c3c(c(-c4ccc5c(c4)OCO5)c2cc1OC)C(=O)OC3,2.5µM,4.6µM,15µM,?,23µM,2.5µM
CCC1CCCCN1C(=O)Cn1c(=O)n(CCCCCC(=O)NCc2ccc(F)cc2)c(=O)c2sccc21 (centres undefined),.,-,-,.,.,.
COc1cc2nc(N3CCCN(C)CC3)nc(N)c2cc1OC,-,.,.,.,.,-
COc1ccc(OCC(O)Cn2c(=N)n(CCN3CCCCC3)c3ccccc32)cc1 (centres undefined),?,-,?,25.9µM,?,18.4µM
COc1ccccc1C(=O)NCCC(=O)NCCOc1ccccc1,-,-,-,-,-,-
COc1ccc(C2=NN(C(=O)c3ccccc3)C(c3ccc(OC)c(OC)c3)C2)cc1OC (centres undefined),-,-,-,-,-,-
SMILES,HT1080 IDH1KD tx,KB-V1 cytotox,KB-3-1 cytotox,MCF10A rerep,SW480 rereplic,HT1080-NT tox
CC1=NN(C(=O)c2ccc(Cn3nc(C)c(Br)c3C)cc2)C(O)(C(F)(F)F)C1 (centres undefined),-,-,-,-,-,-
O=C(NC(c1ccc(Cl)cc1)c1cnccn1)C1CCN(CCCOc2ccccc2)CC1 (centres undefined),?,-,-,.,.,?
O=C(N/N=C/c1cn(-c2ccccc2)nc1-c1cccs1)c1ccc(Cl)cc1,-,14.6µM,?,?,-,-
CCc1noc(-c2ccc(N3CCCCC3C)c([N+](=O)[O-])c2)n1 (centres undefined),.,-,-,.,.,.
CCSC1=NSC2=NC(=O)/C(=C\c3coc4ccccc4c3=O)C(=N)N12,-,-,-,18µM,?,-
Cc1c(NC(=O)c2ccc(Br)o2)cccc1-c1nc2ccccc2o1,.,-,-,.,.,.
CCCCOc1ccc(C(=O)NCCN2CCC(n3c(=O)[nH]c4ccccc43)CC2)cc1,16µM,?,-,.,.,?
Cc1cnc(NS(=O)(=O)c2ccc(N)cc2)nc1-c1ccccc1O,-,-,-,.,.,-
Cc1ccccc1C(=O)NC(CC(C)C)C(=O)NCC(C)(C)N1CCOCC1 (centres undefined),-,23.1µM,-,-,-,-
O=C(Nc1ccccc1)c1nn(-c2ccccc2)c(=O)cc1C(F)(F)F,-,-,-,-,-,-
CC(Oc1ccc(Cl)cc1)C(=O)N1CCN(C(=O)c2ccco2)CC1 (centres undefined),-,21µM,-,-,-,-
O=C(c1ccc(Cl)cc1)C1CCN(C(=O)NC2CCCCC2)CC1,?,2.3µM,-,-,-,-
COCCNC(=O)c1ccccc1NC(=O)CCSc1ccccc1,-,?,-,1.3µM,-,-
O=C1C(=O)N(C2CCN(C(=O)c3ccc(Cl)cc3)CC2)CCN1Cc1ccc(F)cc1,.,-,-,.,.,.
C[C@@H]1CN([C@H](C)CO)C(=O)CCCn2nncc2CO[C@H]1CN(C)C(=O)Cc1ccccc1,-,-,-,.,.,-
CC1Sc2ccc(S(=O)(=O)N3CCC(C(=O)Nc4ccc(Cl)cc4)CC3)cc2NC1=O (centres undefined),?,?,?,?,-,20.6µM
O=C(Nc1ccc(CN2CCOCC2)cc1)c1ccc(Cl)cc1,-,9.2µM,?,-,-,-
COc1c2ccccc2nc2ccccc12,-,-,-,?,23.1µM,-
CC1=NN(C(=O)c2ccc(Cn3nc(C)cc3C)o2)C(O)(C(F)(F)F)C1 (centres undefined),6.3µM,-,-,2.3µM,3.7µM,7.1µM
CCCCc1c(-c2ccccc2OC)ncn1CCc1cccc(OC)c1,16µM,12µM,?,.,.,18µM
O=C(NCCN1CCN(c2ccccc2)CC1)c1cccn2c(=O)c3cc(Cl)ccc3nc12,-,-,-,4.11µM,-,-
O=C(N/N=C/c1ccc2c(c1)OCO2)c1cccs1,?,-,?,-,-,?
CCCNC(=O)c1ccccc1NC(=O)c1ccc2c(c1)NC(=O)C(C)S2 (centres undefined),9.2µM,?,?,?,?,-
